# Results published in article PMC7862700, “An all-to-all approach to the identification of sequence-specific readers for epigenetic DNA modifications on cytosine”.
# Columns and labels:
# Assay in all cases: DAPPL (digital affinity profiling via proximity ligation, sequencing); 10 mM Tris-HCl pH 7.5, 50 mM NaCl, 1 mM DTT, 4% glycerol, room temperature, 30 min; GST-TFs on glutathione beads, 16-mer random dsDNA library, 0.1% formaldehyde crosslink after washing; high values mean tight binding
# FEV = target: T1, FEV (Homo sapiens, UniProt Q99581 1-238); conditions: protein: recombinant; tags: N-terminal GST; dsDNA, one strand shown
# T1 sequence: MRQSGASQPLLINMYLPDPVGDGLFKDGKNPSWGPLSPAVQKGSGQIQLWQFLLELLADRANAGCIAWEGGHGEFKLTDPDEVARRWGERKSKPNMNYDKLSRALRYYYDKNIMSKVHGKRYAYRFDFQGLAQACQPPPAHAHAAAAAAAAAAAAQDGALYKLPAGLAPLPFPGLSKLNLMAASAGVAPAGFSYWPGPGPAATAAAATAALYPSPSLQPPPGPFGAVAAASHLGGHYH
# In short: (§1)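 Binding signal is each hexamer's read frequency for a factor divided by its frequency in the tag-only sample. The factors were GST-fused human transcription factors from yeast, captured on glutathione beads, DNA-barcoded and pooled with that sample. Pools were incubated with 200 nmole of a random double-stranded 16-mer DNA library in Tris/NaCl/DTT/glycerol buffer at room temperature for 30 min, then washed, crosslinked with 0.1% formaldehyde, proximity-ligated with BsaI/T4 ligase (1 h, 37 °C), PCR-amplified and sequenced on an Illumina NextSeq500.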
# ETV5 = ETV5 (Homo sapiens, UniProt P41161 1-510); conditions: protein: recombinant; tags: N-terminal GST; dsDNA, one strand shown
# In short: as §1
# HSF1 = HSF1 (Homo sapiens, UniProt Q00613 1-529); conditions: protein: recombinant; tags: N-terminal GST; chain copies: 3; dsDNA, one strand shown
# In short: as §1
# ELF4 = ELF4 (Homo sapiens, UniProt Q99607 1-663); conditions: protein: recombinant; tags: N-terminal GST; dsDNA, one strand shown
# In short: as §1
# ELK4 = target: T2, ELK4 (Homo sapiens, UniProt P28324-2 1-405); conditions: protein: recombinant; tags: N-terminal GST; dsDNA, one strand shown
# T2 sequence: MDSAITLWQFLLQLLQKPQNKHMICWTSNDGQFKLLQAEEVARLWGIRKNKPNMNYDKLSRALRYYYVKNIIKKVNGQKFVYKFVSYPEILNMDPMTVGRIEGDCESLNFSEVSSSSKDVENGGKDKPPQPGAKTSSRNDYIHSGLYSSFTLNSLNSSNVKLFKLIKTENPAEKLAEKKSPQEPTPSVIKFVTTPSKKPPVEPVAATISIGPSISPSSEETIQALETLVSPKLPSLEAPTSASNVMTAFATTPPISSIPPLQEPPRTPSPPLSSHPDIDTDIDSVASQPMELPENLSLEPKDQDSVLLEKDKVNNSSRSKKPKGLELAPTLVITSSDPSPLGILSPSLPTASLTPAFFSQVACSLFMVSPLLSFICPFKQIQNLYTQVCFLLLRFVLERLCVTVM
# In short: as §1
# ETV2 = target: T3, ETV2 (Homo sapiens, UniProt O00321 1-342); conditions: protein: recombinant; tags: N-terminal GST; dsDNA, one strand shown
# T3 sequence: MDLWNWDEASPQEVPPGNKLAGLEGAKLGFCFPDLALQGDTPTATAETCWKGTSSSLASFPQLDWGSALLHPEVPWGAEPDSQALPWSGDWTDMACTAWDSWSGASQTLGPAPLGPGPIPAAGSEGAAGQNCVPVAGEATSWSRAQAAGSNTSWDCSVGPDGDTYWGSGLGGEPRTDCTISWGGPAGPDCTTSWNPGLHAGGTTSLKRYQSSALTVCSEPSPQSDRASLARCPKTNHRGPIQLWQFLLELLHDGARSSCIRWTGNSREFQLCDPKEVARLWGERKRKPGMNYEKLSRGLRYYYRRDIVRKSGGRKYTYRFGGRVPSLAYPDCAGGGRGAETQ
# In short: as §1
# ELF3 = target: T4, ELF3 (Homo sapiens, UniProt P78545 1-371); conditions: protein: recombinant; tags: N-terminal GST; dsDNA, one strand shown
# T4 sequence: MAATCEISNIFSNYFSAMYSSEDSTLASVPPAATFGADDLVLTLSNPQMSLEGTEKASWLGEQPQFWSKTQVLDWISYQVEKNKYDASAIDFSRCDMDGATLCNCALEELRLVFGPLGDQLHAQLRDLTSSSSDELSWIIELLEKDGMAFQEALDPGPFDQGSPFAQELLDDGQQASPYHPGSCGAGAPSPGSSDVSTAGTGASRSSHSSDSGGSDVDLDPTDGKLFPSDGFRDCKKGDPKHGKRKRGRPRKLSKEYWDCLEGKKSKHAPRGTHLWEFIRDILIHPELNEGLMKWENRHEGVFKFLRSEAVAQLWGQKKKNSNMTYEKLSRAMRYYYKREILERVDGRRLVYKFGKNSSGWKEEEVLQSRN
# In short: as §1
# CRX = CRX (Homo sapiens, UniProt O43186 1-299); conditions: protein: recombinant; tags: N-terminal GST; dsDNA, one strand shown
# In short: as §1
# ETV1 = ETV1 (Homo sapiens, UniProt P50549 1-477); conditions: protein: recombinant; tags: N-terminal GST; dsDNA, one strand shown
# In short: as §1
# ERF = target: T5, ERF (Homo sapiens, UniProt P50548 1-548); conditions: protein: recombinant; tags: N-terminal GST; dsDNA, one strand shown
# T5 sequence: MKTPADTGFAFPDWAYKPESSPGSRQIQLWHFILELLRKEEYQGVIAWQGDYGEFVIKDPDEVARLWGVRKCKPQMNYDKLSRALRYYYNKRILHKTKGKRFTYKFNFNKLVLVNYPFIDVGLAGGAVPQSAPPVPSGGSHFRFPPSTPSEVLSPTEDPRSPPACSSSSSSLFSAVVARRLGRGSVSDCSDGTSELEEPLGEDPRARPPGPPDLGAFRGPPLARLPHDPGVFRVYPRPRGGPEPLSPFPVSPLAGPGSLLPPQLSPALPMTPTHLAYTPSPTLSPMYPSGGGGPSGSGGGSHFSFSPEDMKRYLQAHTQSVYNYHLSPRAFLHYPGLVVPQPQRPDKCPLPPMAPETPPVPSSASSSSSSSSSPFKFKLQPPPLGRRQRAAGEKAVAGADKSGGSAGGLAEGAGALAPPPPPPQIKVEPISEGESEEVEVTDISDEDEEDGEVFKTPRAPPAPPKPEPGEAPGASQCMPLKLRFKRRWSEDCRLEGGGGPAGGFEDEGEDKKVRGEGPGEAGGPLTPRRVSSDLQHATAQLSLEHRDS
# In short: as §1
# ETV3L = target: T6, ETV3L (Homo sapiens, UniProt Q6ZN32 1-361); conditions: protein: recombinant; tags: N-terminal GST; dsDNA, one strand shown
# T6 sequence: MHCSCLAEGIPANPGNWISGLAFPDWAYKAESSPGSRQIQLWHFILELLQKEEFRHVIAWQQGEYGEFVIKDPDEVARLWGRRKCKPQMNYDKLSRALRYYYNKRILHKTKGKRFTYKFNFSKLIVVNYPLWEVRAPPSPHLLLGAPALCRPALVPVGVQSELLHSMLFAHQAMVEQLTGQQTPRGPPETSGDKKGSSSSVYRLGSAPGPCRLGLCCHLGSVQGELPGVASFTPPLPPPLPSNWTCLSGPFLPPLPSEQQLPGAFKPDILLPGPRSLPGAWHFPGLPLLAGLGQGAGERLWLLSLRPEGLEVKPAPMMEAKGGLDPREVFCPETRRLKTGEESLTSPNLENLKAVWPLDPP
# In short: as §1
# ETS2 = target: T7, ETS2 (Homo sapiens, UniProt P15036 1-469); conditions: protein: recombinant; tags: N-terminal GST; dsDNA, one strand shown
# T7 sequence: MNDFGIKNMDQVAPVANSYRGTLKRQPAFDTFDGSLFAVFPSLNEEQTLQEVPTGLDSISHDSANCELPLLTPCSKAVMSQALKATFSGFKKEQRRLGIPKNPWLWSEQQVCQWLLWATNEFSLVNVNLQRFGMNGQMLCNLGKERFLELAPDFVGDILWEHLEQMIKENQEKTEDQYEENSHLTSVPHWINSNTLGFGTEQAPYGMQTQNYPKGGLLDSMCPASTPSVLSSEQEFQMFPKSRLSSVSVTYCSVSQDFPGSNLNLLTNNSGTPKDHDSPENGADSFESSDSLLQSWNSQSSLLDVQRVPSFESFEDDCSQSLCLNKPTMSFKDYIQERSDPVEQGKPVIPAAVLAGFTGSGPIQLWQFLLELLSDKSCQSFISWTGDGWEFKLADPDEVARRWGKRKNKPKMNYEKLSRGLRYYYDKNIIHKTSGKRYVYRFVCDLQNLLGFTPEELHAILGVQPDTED
# In short: as §1
# SPDEF = target: T8, SPDEF (Homo sapiens, UniProt O95238 1-335); conditions: protein: recombinant; tags: N-terminal GST; dsDNA, one strand shown
# T8 sequence: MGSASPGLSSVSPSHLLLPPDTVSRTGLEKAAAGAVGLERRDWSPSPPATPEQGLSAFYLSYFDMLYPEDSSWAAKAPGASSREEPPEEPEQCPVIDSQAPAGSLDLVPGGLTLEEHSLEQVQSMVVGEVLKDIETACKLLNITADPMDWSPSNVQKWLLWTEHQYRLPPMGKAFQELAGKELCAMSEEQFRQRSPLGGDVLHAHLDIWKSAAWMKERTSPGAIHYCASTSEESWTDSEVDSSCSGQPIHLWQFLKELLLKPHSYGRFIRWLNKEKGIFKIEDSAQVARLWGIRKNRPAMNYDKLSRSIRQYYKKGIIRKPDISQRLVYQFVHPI
# In short: as §1
# ETV7 = target: T9, ETV7 (Homo sapiens, UniProt Q9Y603 1-341); conditions: protein: recombinant; tags: N-terminal GST; dsDNA, one strand shown
# T9 sequence: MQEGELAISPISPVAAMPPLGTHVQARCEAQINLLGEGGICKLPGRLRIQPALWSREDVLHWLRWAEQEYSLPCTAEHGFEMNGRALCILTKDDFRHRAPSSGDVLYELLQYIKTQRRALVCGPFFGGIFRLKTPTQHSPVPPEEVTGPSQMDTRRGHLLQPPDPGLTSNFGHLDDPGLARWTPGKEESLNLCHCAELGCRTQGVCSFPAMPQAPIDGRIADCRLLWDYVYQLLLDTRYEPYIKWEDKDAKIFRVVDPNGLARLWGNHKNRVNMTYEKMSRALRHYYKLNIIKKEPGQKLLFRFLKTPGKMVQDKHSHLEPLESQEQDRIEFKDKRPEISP
# In short: as §1
# ELF5 = target: T10, ELF5 (Homo sapiens, UniProt Q9UKW6-2 1-255); conditions: protein: recombinant; tags: N-terminal GST; dsDNA, one strand shown
# T10 sequence: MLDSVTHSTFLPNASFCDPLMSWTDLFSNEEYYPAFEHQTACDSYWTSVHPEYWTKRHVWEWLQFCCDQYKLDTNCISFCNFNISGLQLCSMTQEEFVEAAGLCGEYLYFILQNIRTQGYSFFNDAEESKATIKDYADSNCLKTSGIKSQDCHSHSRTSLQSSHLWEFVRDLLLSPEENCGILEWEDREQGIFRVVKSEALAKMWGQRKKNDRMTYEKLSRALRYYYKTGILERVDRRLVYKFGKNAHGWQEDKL
# In short: as §1
# ETV3 = target: T11, ETV3 (Homo sapiens, UniProt P41162-2 1-143); conditions: protein: recombinant; tags: N-terminal GST; dsDNA, one strand shown
# T11 sequence: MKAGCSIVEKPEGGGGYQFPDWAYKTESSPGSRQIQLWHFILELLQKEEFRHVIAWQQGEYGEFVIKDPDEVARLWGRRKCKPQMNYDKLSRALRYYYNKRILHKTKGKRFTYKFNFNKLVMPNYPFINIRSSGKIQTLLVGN
# In short: as §1
# ETV6 = ETV6 (Homo sapiens, UniProt P41212 1-452); conditions: protein: recombinant; tags: N-terminal GST; dsDNA, one strand shown
# In short: as §1
# HSF1, sequence (Q00613 whole entry): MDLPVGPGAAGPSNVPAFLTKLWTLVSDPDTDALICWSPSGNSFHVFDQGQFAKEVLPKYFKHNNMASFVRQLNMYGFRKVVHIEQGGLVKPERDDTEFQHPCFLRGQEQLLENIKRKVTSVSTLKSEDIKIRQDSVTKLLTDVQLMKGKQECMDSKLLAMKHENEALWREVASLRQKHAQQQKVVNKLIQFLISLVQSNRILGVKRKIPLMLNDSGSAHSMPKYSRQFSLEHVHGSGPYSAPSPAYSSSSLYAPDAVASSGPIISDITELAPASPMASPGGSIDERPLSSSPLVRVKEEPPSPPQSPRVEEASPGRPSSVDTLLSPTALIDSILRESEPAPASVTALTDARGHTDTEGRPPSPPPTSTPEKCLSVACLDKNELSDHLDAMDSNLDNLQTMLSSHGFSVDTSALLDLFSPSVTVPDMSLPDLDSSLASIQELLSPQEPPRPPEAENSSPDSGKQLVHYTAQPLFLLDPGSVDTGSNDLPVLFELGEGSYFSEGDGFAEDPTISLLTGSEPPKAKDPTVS
# ETV6, sequence (P41212 whole entry): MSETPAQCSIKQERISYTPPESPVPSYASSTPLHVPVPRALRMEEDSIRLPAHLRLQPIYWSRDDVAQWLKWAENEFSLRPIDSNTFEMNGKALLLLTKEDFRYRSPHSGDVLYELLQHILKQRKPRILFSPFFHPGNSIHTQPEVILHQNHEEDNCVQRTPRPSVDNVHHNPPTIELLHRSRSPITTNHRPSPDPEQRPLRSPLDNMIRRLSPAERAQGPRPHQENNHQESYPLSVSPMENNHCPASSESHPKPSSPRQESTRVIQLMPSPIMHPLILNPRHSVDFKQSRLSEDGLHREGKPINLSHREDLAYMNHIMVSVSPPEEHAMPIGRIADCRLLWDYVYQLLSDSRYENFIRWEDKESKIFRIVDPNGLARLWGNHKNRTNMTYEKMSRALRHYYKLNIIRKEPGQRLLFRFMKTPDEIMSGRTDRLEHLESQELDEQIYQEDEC
# ELF4, sequence (Q99607 whole entry): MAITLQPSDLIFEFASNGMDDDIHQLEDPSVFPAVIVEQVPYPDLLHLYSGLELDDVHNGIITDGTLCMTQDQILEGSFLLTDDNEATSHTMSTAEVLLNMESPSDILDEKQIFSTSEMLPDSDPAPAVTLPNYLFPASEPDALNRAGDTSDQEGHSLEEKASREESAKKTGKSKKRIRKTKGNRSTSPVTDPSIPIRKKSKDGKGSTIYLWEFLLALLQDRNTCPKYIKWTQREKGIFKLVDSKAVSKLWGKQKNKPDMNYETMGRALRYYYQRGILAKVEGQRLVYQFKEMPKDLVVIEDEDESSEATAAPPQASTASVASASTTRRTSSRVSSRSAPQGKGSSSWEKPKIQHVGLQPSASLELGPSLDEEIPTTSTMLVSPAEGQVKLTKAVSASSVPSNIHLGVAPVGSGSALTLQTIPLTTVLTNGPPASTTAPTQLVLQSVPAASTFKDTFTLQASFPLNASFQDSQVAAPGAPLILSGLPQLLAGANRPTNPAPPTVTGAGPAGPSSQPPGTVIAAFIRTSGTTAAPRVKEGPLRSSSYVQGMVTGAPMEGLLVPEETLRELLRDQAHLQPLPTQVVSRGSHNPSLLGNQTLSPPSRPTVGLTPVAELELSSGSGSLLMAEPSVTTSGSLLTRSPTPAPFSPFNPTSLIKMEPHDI
# ETV5, sequence (P41161 whole entry): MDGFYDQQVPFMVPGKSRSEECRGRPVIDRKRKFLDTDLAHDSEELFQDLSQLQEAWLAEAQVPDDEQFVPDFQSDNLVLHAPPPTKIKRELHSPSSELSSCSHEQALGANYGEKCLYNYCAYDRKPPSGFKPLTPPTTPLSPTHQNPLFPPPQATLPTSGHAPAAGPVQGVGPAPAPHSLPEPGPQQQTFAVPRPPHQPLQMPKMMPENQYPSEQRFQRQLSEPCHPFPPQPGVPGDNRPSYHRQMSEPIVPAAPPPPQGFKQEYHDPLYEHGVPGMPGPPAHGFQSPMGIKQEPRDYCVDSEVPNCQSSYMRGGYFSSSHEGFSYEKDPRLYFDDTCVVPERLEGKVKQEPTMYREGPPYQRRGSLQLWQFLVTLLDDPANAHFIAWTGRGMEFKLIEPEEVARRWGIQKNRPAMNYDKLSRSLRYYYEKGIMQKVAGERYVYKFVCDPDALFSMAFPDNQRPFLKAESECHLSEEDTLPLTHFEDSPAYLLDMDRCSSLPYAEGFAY
# ETV1, sequence (P50549 whole entry): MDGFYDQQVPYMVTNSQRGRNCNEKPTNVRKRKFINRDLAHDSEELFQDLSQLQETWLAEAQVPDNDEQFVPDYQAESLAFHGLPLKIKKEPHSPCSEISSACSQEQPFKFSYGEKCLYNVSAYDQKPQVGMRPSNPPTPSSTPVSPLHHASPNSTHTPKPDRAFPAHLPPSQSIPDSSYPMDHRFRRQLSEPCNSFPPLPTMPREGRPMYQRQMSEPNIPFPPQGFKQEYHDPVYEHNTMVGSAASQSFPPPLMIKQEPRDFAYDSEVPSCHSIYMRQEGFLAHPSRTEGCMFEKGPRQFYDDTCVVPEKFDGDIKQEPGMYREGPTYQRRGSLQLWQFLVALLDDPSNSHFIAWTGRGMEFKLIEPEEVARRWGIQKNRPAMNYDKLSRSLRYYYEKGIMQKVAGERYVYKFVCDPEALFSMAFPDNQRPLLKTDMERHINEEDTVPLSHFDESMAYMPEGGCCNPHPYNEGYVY
# CRX, sequence (O43186 whole entry): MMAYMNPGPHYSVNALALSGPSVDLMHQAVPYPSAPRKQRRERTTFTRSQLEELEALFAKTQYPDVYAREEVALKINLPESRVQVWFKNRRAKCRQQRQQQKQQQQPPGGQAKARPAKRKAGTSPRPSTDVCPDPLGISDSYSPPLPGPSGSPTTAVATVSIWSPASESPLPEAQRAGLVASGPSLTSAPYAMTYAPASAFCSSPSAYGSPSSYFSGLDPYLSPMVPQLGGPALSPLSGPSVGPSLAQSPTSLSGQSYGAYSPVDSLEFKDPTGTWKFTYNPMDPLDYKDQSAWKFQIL
sequence,measurement,setting,value
GTTTTA,binding signal,FEV,"1.08 fold enrichment (6-mer frequency, TF over GST control)"
same,binding signal,ETV5,"1.07 fold enrichment (6-mer frequency, TF over GST control)"
same,binding signal,HSF1,"1.17 fold enrichment (6-mer frequency, TF over GST control)"
same,binding signal,ELF4,"1.15 fold enrichment (6-mer frequency, TF over GST control)"
same,binding signal,ELK4,"1.07 fold enrichment (6-mer frequency, TF over GST control)"
same,binding signal,ETV2,"1.1 fold enrichment (6-mer frequency, TF over GST control)"
same,binding signal,ELF3,"1.06 fold enrichment (6-mer frequency, TF over GST control)"
same,binding signal,CRX,"1.41 fold enrichment (6-mer frequency, TF over GST control)"
same,binding signal,ETV1,"1.13 fold enrichment (6-mer frequency, TF over GST control)"
same,binding signal,ERF,"1.2 fold enrichment (6-mer frequency, TF over GST control)"
same,binding signal,ETV3L,"1.02 fold enrichment (6-mer frequency, TF over GST control)"
same,binding signal,ETS2,"1.1 fold enrichment (6-mer frequency, TF over GST control)"
same,binding signal,SPDEF,"1.04 fold enrichment (6-mer frequency, TF over GST control)"
same,binding signal,ETV7,"1.23 fold enrichment (6-mer frequency, TF over GST control)"
same,binding signal,ELF5,"1.09 fold enrichment (6-mer frequency, TF over GST control)"
same,binding signal,ETV3,"1.21 fold enrichment (6-mer frequency, TF over GST control)"
same,binding signal,ETV6,"1.13 fold enrichment (6-mer frequency, TF over GST control)"
